# Measured values from PubChem BioAssay (NCATS).
# Several values for one entry are separate records, joined by “and”; a condition that tells them apart may be missing. Equal entries are not always repeated. Inconclusive results are not listed. A call without a number means that no potency is given here. Activity calls are given as the source filed them. Unless noted, calls follow the shape of the dose curve; as a rule, active = well fitted curve in the direction sought with a large enough effect; inconclusive = small, poorly fitted or top-dose-only effect, or another doubt; inactive = no such curve, though single readings can be large; an effect the other way counts as inactive or inconclusive.
# How the values were obtained:
# [1] = AP1 Signaling Pathway (AID 357; active = well fitted curve in either direction with a large enough effect, not every such curve was filed as active;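 also: ME-180 reporter cells stimulated with EGF at its EC50 level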)
# How it was run: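 First, ME-180 AP-1-bla cells were cultured overnight at 37 °C in low-serum Opti-MEM. Next, titrated compounds with EC50 EGF were incubated 5 hours. Finally, CCF4 was added for 2.5 hours and the 460/530 nm ratio recorded.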
# [2] = target: Cytochrome P450 1A2 (Homo sapiens) (UniProt P05177); test: p450-cyp1a2 (AID 410; calls by dose curve)
# How it was run: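 20nM CYP1A2 with 100uM Luciferin-ME (at Km) in 100mM KPO4; compound preincubated 10 min, NADPH regeneration added, 60 min at room temperature. Luciferin quantified by luminescence after detection reagent; normalized to 57 uM furafylline.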
# [3] = NFAT Signaling Pathway (AID 444; active = well fitted curve in either direction with a large enough effect, not every such curve was filed as active;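 also: carbachol stimulus at about its EC50 of 1 µM final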); settings: Jurkat NFAT-bla M1, carbachol, beta-lactamase ratio, 5 h
# How it was run: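 Read-out: CCF4 FRET ratio (460 nm/530 nm) after 1 h RT dye loading, used for %activity and AC50 from titration series. Cells: Jurkat NFAT-β-lactamase/M1 line, treated with compound plus 1 uM carbachol for 5 h, 37 °C.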
# [4] = target: Glucocorticoid receptor (Homo sapiens) (UniProt P04150); test: GR-GFP Redistribution (AID 450;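 active = compounds whose dose series gives a full or clear partial fitted curve of increased nuclear translocation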; also: potency is read from the fitted curve at half-maximal effect); settings: U2OS GR-GFP nuclear translocation, laser cytometry, 2 h
# [5] = target: Glucocorticoid receptor (Homo sapiens) (UniProt P04150); test: GR-EFC Redistribution (AID 451; calls by dose curve; also: potency is read from the fitted curve at half-maximal effect); settings: CHO-K1 GR-EFC translocation, beta-gal luminescence, 2 h
# How it was run: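 Translocation of GR-ED fusion to nuclear EA restores b-gal, read by luminescence after 1 h room-temperature detection. Engineered CHO-K1 biosensor cells, 1,000/well, exposed 2 h at 37 C to titrations up to 46 uM final.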
# [6] = target: Mitogen-activated protein kinase 10 (Mus musculus) (UniProt Q61831); test: JNK3 AlphaScreen Assay (AID 530; active = well fitted curve in either direction with a large enough effect, not every such curve was filed as active;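 also: kinase came from lysate of stimulated human HepG2 cells; signal reports phosphorylation of biotinylated GST-cJun 1-79 at Ser73 with 10 µM ATP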)
# How it was run: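 Compound titrations were preincubated 15 minutes at room temperature with substrate, antibody and pre-activated JNK3-containing HepG2 lysate. Reactions were started with 10 uM ATP and stopped with EDTA-containing bead buffer for AlphaScreen detection.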
# [7] = target: 3',5'-cyclic-AMP phosphodiesterase 4B (Homo sapiens) (UniProt Q07343); test: qHTS Assay for Inhibitors of PDE-IV (AID 607; active = well fitted activation curve with a large enough effect in the main read-out, with a control signal flat, not every such curve was filed as active)
# How it was run: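 Live HEK293 cells with a modified cyclic nucleotide-gated (CNG) channel report intracellular cAMP via membrane-potential dye fluorescence (ex 535/em 590 nm). Endogenous PDE-IV was targeted. Compounds were tested at up to 22.9 uM final; RO 20-1724 100 uM served as control.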
# [8] = target: Guanine nucleotide-binding protein G(i) subunit alpha-1 (Homo sapiens) (UniProt P63096); test: qHTS Assay for Inhibitors of RGS12 GoLoco Motif Activity (Green Fluorophore) (AID 879);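 also: negative values mean loss of peptide binding seen as reduced polarization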
# How it was run: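 Fluorescence polarization assay: 50 nM Gαi1 with 10 nM FITC-labeled RGS12 GoLoco peptide in 10 mM Tris pH 7.5, 150 mM NaCl, 0.1 mM GDP, 0.05% NP40, 10 min at room temperature with compound.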
# [9] = target: Pyruvate kinase (Leishmania mexicana) (UniProt Q27686); test: qHTS Validation Assay for Inhibitors of Leishmania Mexicana Pyruvate Kinase (AID 945)
# How it was run: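 Compounds are tested as eight-point concentration series. Reactions contain 0.2 nM LmPYK E451W, 0.5 mM PEP, 0.1 mM ADP, 7 mM MgCl2 and 50 mM KCl at pH 7.2, run 1 h at room temperature, then read by PKLight luminescence.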
# [10] = target: Pyruvate kinase PKM (Homo sapiens) (UniProt P14618); test: qHTS Assay for Activators of Human Muscle Pyruvate Kinase (AID 954; active = well fitted curve in the direction sought with a large enough effect, not every such curve was filed as active)
# How it was run: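 Enzyme was run at intermediate activity so both inhibitors and activators could be detected. ATP formed from ADP and PEP by 0.1 nM human PKM2 during a 1 h room-temperature incubation was quantified by coupled luciferase luminescence.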
# [11] = target: Alpha-galactosidase (Coffea arabica) (UniProt Q42656); test: Counterscreen for Glucocerebrosidase Inhibitors: qHTS Assay for Coffee Bean alpha-Galactosidase at pH 4.5 (AID 957)
# How it was run: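 Coffee bean enzyme (2 nM) with 80 uM 4-methylumbelliferyl alpha-D-galactopyranoside in 50 mM citric acid, 0.005% Tween-20, pH 4.5, 20 min at room temperature; compounds 0.7 nM–77 uM. Stopped at pH 10, fluorescence 365/440 nm; AC50 from Hill fits.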
# [12] = target: Alpha-galactosidase A (Homo sapiens) (UniProt P06280); test: Counterscreen for Glucocerebrosidase Inhibitors: qHTS Assay for Human alpha-Galactosidase at pH 4.5 (AID 992)
# How it was run: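 Read-out is 4-methylumbelliferone fluorescence (365 nm excitation, 440 nm emission) after a pH 10 NaOH/glycine stop. Reactions held 2 nM enzyme and 80 uM substrate at pH 4.5 for 20 min at room temperature.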
# [13] = target: alpha-glucosidase (Oryza sativa, rice) (UniProt Q653V4); test: Counterscreen for Glucocerebrosidase Inhibitors: qHTS Assay for Rice alpha-Glucosidase at pH 5.0 (AID 997)
# How it was run: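 Rice alpha-glucosidase (4 nM final) with 400 uM 4-methylumbelliferyl-alpha-D-glucopyranoside in citrate buffer pH 5.0, 20 min at room temperature, stopped at pH 10; fluorescence 365/440 nm, compounds 0.7 nM–77 uM, AC50 from Hill fits.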
# [14] = target: Alpha-galactosidase (Coffea arabica) (UniProt Q42656); test: Counterscreen for Glucocerebrosidase Inhibitors: qHTS Assay for Coffee Bean alpha-Galactosidase at pH 5.9 (AID 998)
# How it was run: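 Compounds were titrated from 0.7 nM to 77 uM against green coffee bean alpha-galactosidase (2 nM) using 80 uM fluorogenic 4-methylumbelliferyl substrate. After 20 min at room temperature, reactions were stopped at pH 10 and read by fluorescence.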
# [15] = test system: Zika virus NS2B-NS3 protease; test: Primary screen GU AMC qHTS for Zika virus inhibitors (AID 1347154); also: nearly all actives have a fitted effect of over 70% in size
# How it was run: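 Fluorogenic AMC-substrate cleavage by noncovalent NS2B-NS3 protease complex (25 nM, pH 8.0 Tris buffer with Tween 20) followed for 15 minutes at room temperature (~20% conversion). Percent inhibition from ex340/em450 signal change, fitted by 4-parameter Hill equation.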
# [16] = Primary qHTS for small molecule stabilizers of the endoplasmic reticulum resident proteome: Secreted ER Calcium Modulated Protein (SERCaMP) assay (AID 1508630)
# How it was run: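 GLuc-SERCaMP-expressing SH-SY5Y cells, pretreated 16 h with compound, are challenged with thapsigargin to empty ER calcium stores; after 4 h, coelenterazine is added directly to the medium and luminescence is imaged.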
# [17] = Stat Signaling Pathway (AID 446; active = well fitted curve in either direction with a large enough effect, not every such curve was filed as active;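 also: ME-180 cervical cancer cells given 40 pM IL-6 alongside compound; SIE-controlled beta-lactamase reporter measured as 460/530 nm FRET emission ratio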)
# How it was run: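 IL-6/STAT signaling read in ME-180 cells via an SIE beta-lactamase reporter. Stimulus was 40 pM IL-6 (its AC50) for 5 hrs, so both activation and inhibition register.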
# [18] = qHTS Assay for Lipid Storage Modulators (AID 1519; calls by dose curve); settings: Drosophila S3 cells, BODIPY lipid droplet/cell ratio, laser cytometry, cells loaded with oleic acid
# How it was run: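 Cells seeded at 5,000 per well were treated with compounds over a concentration series and loaded with oleic acid (400 uM, as added). Lipid droplet fluorescence (488 nm excitation, 500-530 nm channel) was read by laser-scanning cytometry and normalized to 20 uM Triacsin C.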
# [19] = target: Ubiquitin carboxyl-terminal hydrolase 1 (Homo sapiens) (UniProt O94782); test: Inhibitors of USP1/UAF1: Pilot qHTS (AID 504865);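 also: rhodamine fluorescence freed from ubiquitin-rhodamine substrate followed over time; top concentration of the series differs between compounds; nearly all actives have a fitted effect of over 35% in size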
# How it was run: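 Deubiquitinase activity followed as kinetic rhodamine fluorescence release from 150 nM Ub-Rho. 1 nM USP1/UAF1 with compound, after 15 min room-temperature preincubation, in HEPES pH 7.8 buffer containing TCEP, EDTA, BSA and Tween-20.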
# [20] = target: DNA dC->dU-editing enzyme APOBEC-3G (Homo sapiens) (UniProt Q9HC16); test: qHTS for inhibitors of Vif-A3G interactions: Validation (AID 588379)
# How it was run: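 HeLa cells stably expressing Vif and A3G-eYFP, 700 cells/well, incubated overnight at 37 deg C, then exposed to compound overnight at 37 deg C. Inhibition of Vif-mediated degradation read as increased yellow fluorescence (Ex 488/Em 500-530) by laser-scanning cytometry.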
# [21] = measured here: cell count channel max response
# [22] = measured here: lipid channel max response
# Cytochrome P450 1A2 (Homo sapiens), sequence (P05177 whole entry, looked up): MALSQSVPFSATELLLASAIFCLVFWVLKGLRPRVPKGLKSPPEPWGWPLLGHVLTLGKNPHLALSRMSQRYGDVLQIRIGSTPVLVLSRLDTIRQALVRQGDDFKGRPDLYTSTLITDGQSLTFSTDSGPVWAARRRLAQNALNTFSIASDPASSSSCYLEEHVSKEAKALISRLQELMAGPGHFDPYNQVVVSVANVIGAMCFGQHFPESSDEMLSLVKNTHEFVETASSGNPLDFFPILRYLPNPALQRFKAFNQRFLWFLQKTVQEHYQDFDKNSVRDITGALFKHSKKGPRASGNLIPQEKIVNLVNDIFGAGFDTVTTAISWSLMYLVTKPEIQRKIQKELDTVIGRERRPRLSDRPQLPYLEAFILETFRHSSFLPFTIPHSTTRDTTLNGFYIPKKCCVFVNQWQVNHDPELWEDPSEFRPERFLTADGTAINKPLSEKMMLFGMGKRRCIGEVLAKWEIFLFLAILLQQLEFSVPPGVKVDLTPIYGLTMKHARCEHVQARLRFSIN
# DNA dC->dU-editing enzyme APOBEC-3G (Homo sapiens), sequence (Q9HC16 whole entry, looked up): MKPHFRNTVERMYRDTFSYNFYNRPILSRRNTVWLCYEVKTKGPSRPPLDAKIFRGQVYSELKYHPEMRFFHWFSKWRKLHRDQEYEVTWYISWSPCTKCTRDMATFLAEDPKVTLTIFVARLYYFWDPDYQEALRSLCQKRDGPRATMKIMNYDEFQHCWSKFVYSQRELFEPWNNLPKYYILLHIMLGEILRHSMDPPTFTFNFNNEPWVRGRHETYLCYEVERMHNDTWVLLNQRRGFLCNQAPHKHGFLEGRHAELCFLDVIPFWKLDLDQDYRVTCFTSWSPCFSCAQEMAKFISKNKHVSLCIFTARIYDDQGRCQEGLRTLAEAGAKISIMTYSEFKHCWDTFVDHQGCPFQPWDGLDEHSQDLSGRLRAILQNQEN
# 3',5'-cyclic-AMP phosphodiesterase 4B (Homo sapiens), sequence (Q07343 whole entry, looked up): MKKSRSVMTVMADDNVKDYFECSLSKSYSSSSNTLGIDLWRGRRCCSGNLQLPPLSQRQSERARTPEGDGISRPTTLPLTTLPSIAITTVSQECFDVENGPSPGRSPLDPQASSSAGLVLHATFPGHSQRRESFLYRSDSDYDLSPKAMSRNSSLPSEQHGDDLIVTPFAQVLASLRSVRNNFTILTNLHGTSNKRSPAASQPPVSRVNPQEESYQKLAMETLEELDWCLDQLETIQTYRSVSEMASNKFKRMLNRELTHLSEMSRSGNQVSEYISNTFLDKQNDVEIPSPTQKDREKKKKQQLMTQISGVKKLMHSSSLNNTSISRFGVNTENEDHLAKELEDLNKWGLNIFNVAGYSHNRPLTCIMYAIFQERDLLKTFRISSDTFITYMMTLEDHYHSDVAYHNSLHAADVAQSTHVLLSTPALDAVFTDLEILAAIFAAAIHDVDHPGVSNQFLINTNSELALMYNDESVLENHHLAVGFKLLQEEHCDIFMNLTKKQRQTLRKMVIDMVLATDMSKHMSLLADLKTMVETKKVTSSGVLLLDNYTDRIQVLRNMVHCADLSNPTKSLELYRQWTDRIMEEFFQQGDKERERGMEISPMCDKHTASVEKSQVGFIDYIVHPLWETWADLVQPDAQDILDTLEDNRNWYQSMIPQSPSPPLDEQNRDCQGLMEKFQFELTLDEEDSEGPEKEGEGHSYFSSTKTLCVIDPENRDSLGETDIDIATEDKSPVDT
# Glucocorticoid receptor (Homo sapiens), sequence (P04150 whole entry, looked up, the tested form may be a part): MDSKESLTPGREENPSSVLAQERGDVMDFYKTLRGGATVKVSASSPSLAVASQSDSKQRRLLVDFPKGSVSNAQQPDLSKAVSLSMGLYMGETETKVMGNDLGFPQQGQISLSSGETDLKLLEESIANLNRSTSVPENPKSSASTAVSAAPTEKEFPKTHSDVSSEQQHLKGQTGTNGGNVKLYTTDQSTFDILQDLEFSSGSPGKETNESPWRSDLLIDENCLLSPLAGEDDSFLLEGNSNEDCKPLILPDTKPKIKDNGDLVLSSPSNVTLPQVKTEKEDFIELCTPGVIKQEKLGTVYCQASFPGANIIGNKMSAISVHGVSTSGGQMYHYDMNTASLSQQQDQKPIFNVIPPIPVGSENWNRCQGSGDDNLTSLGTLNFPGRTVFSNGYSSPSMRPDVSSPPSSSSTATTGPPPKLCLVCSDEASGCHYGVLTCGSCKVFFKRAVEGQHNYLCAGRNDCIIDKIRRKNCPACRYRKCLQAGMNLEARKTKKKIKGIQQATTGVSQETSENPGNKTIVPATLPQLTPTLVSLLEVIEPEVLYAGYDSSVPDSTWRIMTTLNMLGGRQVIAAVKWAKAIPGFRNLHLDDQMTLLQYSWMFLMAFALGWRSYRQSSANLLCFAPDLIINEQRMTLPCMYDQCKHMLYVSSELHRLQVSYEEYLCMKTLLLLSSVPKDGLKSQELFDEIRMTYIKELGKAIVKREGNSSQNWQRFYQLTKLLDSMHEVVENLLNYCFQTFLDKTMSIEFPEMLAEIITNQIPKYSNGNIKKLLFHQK
# Guanine nucleotide-binding protein G(i) subunit alpha-1 (Homo sapiens), sequence (P63096 whole entry, looked up): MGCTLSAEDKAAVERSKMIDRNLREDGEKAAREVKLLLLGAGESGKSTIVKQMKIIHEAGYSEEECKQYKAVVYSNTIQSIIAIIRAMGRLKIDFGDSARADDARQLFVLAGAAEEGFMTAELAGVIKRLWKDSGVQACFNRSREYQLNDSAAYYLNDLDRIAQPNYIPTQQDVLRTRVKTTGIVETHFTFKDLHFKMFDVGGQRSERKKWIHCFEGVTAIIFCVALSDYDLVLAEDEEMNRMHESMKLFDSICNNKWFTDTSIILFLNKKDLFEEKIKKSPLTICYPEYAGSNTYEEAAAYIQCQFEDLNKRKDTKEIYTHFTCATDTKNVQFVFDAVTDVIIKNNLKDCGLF
# Alpha-galactosidase A (Homo sapiens), sequence (P06280 whole entry, looked up): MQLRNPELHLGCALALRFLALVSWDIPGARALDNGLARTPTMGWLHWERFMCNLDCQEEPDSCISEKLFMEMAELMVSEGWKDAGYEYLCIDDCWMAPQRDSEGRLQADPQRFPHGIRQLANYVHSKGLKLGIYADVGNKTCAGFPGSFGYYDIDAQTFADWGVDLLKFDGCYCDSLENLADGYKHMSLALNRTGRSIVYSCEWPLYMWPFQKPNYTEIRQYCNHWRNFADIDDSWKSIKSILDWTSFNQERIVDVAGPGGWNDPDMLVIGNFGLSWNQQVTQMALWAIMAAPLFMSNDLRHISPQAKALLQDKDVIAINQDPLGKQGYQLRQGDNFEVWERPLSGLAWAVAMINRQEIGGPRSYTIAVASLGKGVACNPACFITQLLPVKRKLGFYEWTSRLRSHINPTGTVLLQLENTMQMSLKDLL
# Pyruvate kinase (Leishmania mexicana), sequence (Q27686 2-499 E452W): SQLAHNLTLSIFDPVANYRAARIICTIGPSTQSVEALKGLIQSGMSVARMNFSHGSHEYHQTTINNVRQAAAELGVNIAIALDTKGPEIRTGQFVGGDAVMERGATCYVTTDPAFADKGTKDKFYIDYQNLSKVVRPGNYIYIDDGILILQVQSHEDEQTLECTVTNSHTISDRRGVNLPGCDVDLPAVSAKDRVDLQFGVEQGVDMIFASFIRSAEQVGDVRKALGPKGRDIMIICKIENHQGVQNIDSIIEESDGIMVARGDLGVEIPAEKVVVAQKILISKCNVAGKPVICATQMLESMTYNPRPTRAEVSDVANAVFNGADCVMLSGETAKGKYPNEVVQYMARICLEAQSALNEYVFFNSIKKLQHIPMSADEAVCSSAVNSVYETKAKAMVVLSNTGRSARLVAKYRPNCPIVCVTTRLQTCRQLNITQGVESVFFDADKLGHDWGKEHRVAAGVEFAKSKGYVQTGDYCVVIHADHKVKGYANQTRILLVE
# Pyruvate kinase PKM (Homo sapiens), sequence (P14618 whole entry, looked up): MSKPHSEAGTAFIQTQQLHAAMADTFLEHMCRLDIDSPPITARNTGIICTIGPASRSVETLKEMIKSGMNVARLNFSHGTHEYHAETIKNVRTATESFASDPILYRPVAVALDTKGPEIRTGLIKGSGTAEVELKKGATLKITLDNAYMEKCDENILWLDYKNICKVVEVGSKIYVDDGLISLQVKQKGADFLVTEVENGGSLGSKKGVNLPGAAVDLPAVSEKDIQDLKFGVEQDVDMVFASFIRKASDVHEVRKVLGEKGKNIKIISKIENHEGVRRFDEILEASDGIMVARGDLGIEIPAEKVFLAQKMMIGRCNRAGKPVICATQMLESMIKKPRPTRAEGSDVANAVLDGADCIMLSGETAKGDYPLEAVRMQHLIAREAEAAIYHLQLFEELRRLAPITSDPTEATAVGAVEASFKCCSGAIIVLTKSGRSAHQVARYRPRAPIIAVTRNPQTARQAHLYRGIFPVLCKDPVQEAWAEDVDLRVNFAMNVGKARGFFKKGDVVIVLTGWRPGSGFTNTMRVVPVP
# Alpha-galactosidase (Coffea arabica), sequence (Q42656 whole entry, looked up): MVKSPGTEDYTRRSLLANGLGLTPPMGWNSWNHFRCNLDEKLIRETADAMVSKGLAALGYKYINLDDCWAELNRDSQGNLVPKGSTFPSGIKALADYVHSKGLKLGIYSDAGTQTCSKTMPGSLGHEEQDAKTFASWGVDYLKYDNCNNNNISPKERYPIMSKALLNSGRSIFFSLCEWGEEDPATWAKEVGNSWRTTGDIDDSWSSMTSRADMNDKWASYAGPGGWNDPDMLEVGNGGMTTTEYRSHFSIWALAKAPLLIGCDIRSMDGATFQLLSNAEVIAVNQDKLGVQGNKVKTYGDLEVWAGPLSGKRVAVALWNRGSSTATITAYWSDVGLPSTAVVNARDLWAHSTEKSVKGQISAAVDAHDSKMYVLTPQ
smiles,measurement,setting,value
COc1cc(CCN)ccc1O,outcome,[1],inactive
same,Potency,[2],inactive
same,"activity change, negative = inhibition",[3]; at 38 µM (top of the series),5.48% (inactive)
same,Potency,[4],> 46 µM (inactive)
same,Potency,[5],> 46 µM (inactive)
same,outcome,[6],inactive
same,Potency,[7],inactive
same,outcome,[8],inactive
same,outcome,[9],inactive
same,outcome,[10],inactive
same,outcome,[11],inactive
same,outcome,[12],inactive
same,outcome,[13],inactive
same,outcome,[14],inactive
same,Potency,[15],inactive
same,Potency,[16],inactive
c1ccc2c(c1)OC[C@@H](C1=NCCN1)O2,Potency,[2],inactive
same,"activity change, negative = inhibition",[3]; at 17.2 µM (top of the series),-9.57% (inactive)
same,"activity change, negative = inhibition",[3]; at 38 µM (top of the series),-27.1% (inactive)
same,outcome,[17],inactive
same,Potency,[4],> 46 µM (inactive) and > 20.6 µM (inactive)
same,Potency,[5],> 46 µM (inactive) and > 20.6 µM (inactive)
same,outcome,[6],inactive
same,Potency,[7],inactive
same,outcome,[8],inactive
same,outcome,[9],inactive
same,outcome,[10],inactive
same,outcome,[11],inactive
same,outcome,[12],inactive
same,outcome,[13],inactive
same,outcome,[14],inactive
same,"activity change, negative = inhibition",[18]; at 25.7 µM (top of the series),1.16% (inactive)
same,max response,[18]; [21],-0.675%
same,max response,[18]; [22],-5.05%
same,Potency,[19],inactive
same,Potency,[20],inactive
same,Potency,[15],inactive
same,Potency,[16],inactive
NC[C@H](CS(=O)(=O)O)c1ccc(Cl)cc1,Potency,[2],inactive
same,Potency,[4],> 46 µM (inactive)
same,Potency,[5],> 46 µM (inactive)
same,"activity change, negative = inhibition",[18]; at 57.5 µM (top of the series),3.36% (inactive)
same,max response,[18]; [21],7.7%
same,max response,[18]; [22],12%
same,Potency,[20],inactive
same,Potency,[15],inactive
same,Potency,[16],inactive
N[C@H](CCP(=O)(O)O)C(=O)O,outcome,[1],inactive
same,"activity change, negative = inhibition",[3]; at 38 µM (top of the series),13.5% (inactive)
same,outcome,[17],inactive
same,Potency,[4],> 46 µM (inactive)
same,Potency,[5],> 46 µM (inactive)
same,outcome,[6],inactive
same,Potency,[7],inactive
same,outcome,[8],inactive
same,outcome,[9],inactive
same,outcome,[10],inactive
same,outcome,[11],inactive
same,outcome,[12],inactive
same,outcome,[13],inactive
same,outcome,[14],inactive
same,"activity change, negative = inhibition",[18]; at 57.5 µM (top of the series),2.56% (inactive)
same,max response,[18]; [21],21.6%
same,max response,[18]; [22],21.4%
same,Potency,[19],inactive
same,Potency,[20],inactive
same,Potency,[15],inactive
same,Potency,[16],inactive
CN1C[C@H](CNC(=O)OCc2ccccc2)C[C@H]2c3cccc4c3c(cn4C)C[C@@H]21,"activity change, negative = inhibition",[3]; at 17.2 µM (top of the series),-3.47% (inactive)
same,outcome,[17],inactive
same,Potency,[4],> 20.6 µM (inactive)
same,Potency,[5],> 20.6 µM (inactive) and > 46 µM (inactive)
same,outcome,[6],inactive
same,Potency,[7],inactive
same,"activity change, negative = inhibition",[18]; at 25.7 µM (top of the series),-3.64% (inactive)
same,max response,[18]; [21],-21.4%
same,max response,[18]; [22],-20.5%
same,Potency,[20],inactive
same,Potency,[15],inactive
same,Potency,[16],inactive
CCCC(=O)OCC[N+](C)(C)C,outcome,[1],inactive
same,"activity change, negative = inhibition",[3]; at 17.2 µM (top of the series),5.08% (inactive)
same,outcome,[17],inactive
same,Potency,[4],> 20.6 µM (inactive)
same,Potency,[15],inactive
same,Potency,[16],inactive
